Data as given in PubChem BioAssay (NCATS).
Values joined by “and” are separate entries in the source; they are usually repeats but may differ in a detail not shown here. Equal entries are not always repeated. Results filed as inconclusive are left out. A call without a number means that no potency is given here. Where a structure was tested more than once in an assay, its records may differ in their call. Active and inactive are the calls of the source. Unless noted, the call rests on the fitted dose curve; in most records, active means well fitted curve in the direction sought with a large enough effect; inconclusive means small, poorly fitted or top-dose-only effect, or another doubt; inactive means no such curve, though single readings can be large; an effect the other way counts as inactive or inconclusive.

Key:
[1] = qHTS for Inhibitors of Plasmodium falciparum (GB4) proliferation (AID 504315); further: nearly all actives have a fitted effect of over 50% in size; further: potency means the concentration at half of the fitted maximal effect
In short: (§1)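 Erythrocytes infected with P. falciparum line (0.3% parasitemia, 2.5% hematocrit final) incubated with compounds 72 h at 37 °C, 5% CO2; SYBR Green lysis buffer added, fluorescence read next day. Normalized to 0.29 uM artemisinin and DMSO.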

[2] = qHTS for Inhibitors of Plasmodium falciparum (7G8) proliferation (AID 504316); further: nearly all actives have a fitted effect of over 65% in size; further: potency means the concentration at half of the fitted maximal effect; on activity change, negative = inhibition: series mostly up to about 6.7 µM
In short: as §1

[3] = qHTS for Inhibitors of Plasmodium falciparum (HB3) proliferation (AID 504318); further: nearly all actives have a fitted effect of over 60% in size; further: potency means the concentration at half of the fitted maximal effect
In short: as §1

[4] = qHTS for Inhibitors of Plasmodium falciparum (CP250) proliferation (AID 504320); further: potency means the concentration at half of the fitted maximal effect
In short: as §1

[5] = biological target: Atrial natriuretic peptide receptor 1 (Homo sapiens) (UniProt P16066); assay: Natriuretic polypeptide receptor (hNpr1) antagonism - Pilot CMLD screen (AID 1347052; calls by dose curve;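 further: HEK293 cells with hNpr1 stimulated by hNppA peptide at 0.1 nM; cGMP level read as GloSensor luciferase luminescence after agonist stimulation; series mostly up to about 9.2 µM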)
[6] = biological target: Cytochrome P450 2C9 (Homo sapiens) (UniProt P11712); assay: qHTS Assay for Inhibitors and Substrates of Cytochrome P450 2C9 (AID 883); further: nearly all actives have a fitted effect of over 60% in size
In short: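 Luminescent read-out of deoxyluciferin hydroxylation, normalized to 57uM sulphaphenazole (AC100). Reaction: 10nM enzyme, 100uM Luciferin-H (equal to KM), 25mM KPO4, 10 min compound preincubation, then 60 min with NADPH regeneration, both at 37C.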

[7] = biological target: Cytochrome P450 3A4 (Homo sapiens) (UniProt P08684); assay: qHTS Assay for Activators of Cytochrome P450 3A4 (AID 885); further: nearly all actives have a fitted effect of over 65% in size
In short: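 Signal was normalized against complete inhibition by 57 uM ketoconazole. The reaction used 20nM CYP3A4 with 25uM Luciferin-PPXE, 10-min compound preincubation and a 60-min NADPH-supported step at RT.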

[8] = biological target: Cytochrome P450 2D6 (Homo sapiens) (UniProt P10635); assay: qHTS Assay for Inhibitors and Substrates of Cytochrome P450 2D6 (AID 891); further: potency means the concentration at half of the fitted maximal effect; nearly all actives have a fitted effect of over 60% in size
In short: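 Human CYP2D6 (5 nM) with 30 uM Luciferin-ME EGE (at Km) in 100 mM KPO4, compound preincubated 10 min, then NADPH regeneration system for 60 min at room temperature. Luciferin read by luminescence; normalized to 1.43 uM quinidine.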

[9] = biological target: Cytochrome P450 2C19 (Homo sapiens) (UniProt P33261); assay: qHTS Assay for Inhibitors and Substrates of Cytochrome P450 2C19 (AID 899); further: potency means the concentration at half of the fitted maximal effect; nearly all actives have a fitted effect of over 60% in size
In short: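 Luminescence readout of luciferin formed from 10uM Luciferin-H EGE (KM level) by 5 nM CYP2C19 in 50mM KPO4. 60 min NADPH-driven reaction at 37C after 10 min compound preincubation; data scaled to 57uM ketoconazole inhibition.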

Sequence of Atrial natriuretic peptide receptor 1 (Homo sapiens) (P16066 whole entry, looked up): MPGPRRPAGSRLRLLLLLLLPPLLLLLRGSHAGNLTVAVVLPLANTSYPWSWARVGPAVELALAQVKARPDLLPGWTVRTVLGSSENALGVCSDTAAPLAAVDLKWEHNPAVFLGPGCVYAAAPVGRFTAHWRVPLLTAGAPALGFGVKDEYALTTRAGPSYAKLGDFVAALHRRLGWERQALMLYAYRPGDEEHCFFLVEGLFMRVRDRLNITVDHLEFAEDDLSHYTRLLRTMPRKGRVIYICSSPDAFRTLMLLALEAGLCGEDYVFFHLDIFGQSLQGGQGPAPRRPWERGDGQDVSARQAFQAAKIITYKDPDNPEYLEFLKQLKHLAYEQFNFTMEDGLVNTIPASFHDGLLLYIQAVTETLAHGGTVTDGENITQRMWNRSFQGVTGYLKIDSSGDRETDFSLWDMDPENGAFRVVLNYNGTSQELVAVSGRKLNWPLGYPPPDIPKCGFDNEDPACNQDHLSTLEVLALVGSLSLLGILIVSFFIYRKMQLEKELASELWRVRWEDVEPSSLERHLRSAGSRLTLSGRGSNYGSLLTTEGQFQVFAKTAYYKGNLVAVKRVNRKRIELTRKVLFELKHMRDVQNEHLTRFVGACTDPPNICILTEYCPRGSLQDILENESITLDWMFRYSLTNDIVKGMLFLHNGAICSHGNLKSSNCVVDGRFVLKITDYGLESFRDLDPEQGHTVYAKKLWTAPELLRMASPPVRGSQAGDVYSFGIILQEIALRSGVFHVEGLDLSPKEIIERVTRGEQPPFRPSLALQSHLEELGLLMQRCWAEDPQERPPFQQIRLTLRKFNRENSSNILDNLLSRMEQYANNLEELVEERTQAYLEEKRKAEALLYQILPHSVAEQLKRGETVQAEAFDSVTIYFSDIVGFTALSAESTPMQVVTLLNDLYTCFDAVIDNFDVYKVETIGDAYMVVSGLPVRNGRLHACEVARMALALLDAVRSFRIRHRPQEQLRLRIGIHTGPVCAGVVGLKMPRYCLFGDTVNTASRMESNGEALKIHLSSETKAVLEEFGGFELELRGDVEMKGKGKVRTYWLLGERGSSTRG
Sequence of Cytochrome P450 3A4 (Homo sapiens) (P08684 whole entry, looked up): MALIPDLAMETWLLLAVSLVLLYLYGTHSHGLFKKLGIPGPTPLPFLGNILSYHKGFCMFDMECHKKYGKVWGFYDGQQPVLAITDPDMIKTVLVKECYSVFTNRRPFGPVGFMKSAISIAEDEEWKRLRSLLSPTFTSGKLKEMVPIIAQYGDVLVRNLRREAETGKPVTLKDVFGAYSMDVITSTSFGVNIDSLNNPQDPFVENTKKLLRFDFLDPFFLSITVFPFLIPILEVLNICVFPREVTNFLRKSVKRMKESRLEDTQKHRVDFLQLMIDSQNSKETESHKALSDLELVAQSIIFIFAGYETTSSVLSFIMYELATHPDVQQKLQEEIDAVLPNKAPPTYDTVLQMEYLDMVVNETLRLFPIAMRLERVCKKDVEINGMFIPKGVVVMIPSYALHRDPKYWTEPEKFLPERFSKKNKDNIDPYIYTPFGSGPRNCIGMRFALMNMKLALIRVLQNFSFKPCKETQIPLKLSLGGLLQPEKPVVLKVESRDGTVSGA
Sequence of Cytochrome P450 2C19 (Homo sapiens) (P33261 whole entry, looked up): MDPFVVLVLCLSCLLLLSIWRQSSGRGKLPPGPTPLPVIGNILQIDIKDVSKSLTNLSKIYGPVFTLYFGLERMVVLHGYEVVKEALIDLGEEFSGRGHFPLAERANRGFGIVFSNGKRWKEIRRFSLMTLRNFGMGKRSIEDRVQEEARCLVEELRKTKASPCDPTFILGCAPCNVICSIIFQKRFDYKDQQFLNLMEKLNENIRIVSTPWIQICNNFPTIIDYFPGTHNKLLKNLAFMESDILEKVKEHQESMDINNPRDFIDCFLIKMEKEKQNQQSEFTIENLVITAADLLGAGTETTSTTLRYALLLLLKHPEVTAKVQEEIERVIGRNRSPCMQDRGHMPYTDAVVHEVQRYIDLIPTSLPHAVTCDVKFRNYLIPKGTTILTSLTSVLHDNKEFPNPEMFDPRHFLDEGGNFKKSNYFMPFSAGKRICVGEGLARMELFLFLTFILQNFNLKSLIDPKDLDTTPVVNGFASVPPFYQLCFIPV
Sequence of Cytochrome P450 2C9 (Homo sapiens) (P11712 whole entry, looked up): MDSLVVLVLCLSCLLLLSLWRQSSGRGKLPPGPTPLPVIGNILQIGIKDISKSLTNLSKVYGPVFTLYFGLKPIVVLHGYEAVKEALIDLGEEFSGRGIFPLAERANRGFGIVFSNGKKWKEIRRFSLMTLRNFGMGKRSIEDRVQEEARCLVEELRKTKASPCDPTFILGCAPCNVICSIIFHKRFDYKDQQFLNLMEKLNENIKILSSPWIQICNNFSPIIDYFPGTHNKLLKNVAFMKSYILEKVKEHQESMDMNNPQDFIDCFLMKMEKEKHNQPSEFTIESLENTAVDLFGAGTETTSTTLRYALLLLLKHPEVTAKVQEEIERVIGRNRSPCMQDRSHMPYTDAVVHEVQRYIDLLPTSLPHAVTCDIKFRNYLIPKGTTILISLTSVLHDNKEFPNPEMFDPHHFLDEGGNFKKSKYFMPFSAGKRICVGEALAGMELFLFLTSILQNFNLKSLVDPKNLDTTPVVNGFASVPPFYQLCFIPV
Sequence of Cytochrome P450 2D6 (Homo sapiens) (P10635 whole entry, looked up): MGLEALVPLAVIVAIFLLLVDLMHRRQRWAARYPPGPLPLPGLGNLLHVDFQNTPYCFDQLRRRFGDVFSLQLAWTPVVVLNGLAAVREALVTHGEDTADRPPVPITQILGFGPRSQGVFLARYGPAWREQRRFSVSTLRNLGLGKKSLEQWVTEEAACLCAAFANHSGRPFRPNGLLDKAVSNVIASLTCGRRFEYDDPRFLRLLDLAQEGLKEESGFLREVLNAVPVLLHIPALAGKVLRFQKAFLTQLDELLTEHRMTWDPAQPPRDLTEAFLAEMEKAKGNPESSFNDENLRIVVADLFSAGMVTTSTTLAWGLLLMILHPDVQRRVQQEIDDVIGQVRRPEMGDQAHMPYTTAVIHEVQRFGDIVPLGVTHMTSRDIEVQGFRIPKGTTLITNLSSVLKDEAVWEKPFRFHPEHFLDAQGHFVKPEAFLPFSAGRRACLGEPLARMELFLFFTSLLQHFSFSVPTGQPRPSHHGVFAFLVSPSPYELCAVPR

Compound | Potency [1] | Potency [2] | Potency [3] | Potency [4] | Potency [5] | activity change, negative = inhibition [6] | activity change, positive = activation [7] | Potency [8] | Potency [9]
COC(=O)C1C[C@@]23C(=NN=C(SC)C2N(C)c2ccc(OC)cc23)N1C(C)=O (stereo partly drawn) | inactive | inactive | inactive | inactive | inactive |  |  |  | 
CC1(OC(=O)C2CCCC2)C(=O)C=C2C=C3CCCCN3C=C2C1=O (stereo not drawn) | inactive | inactive | inactive | inactive | inactive |  |  |  | 
COC(=O)N1C(c2ccccc2)=Cc2ccccc2C1CC(C)=O (stereo not drawn) | inactive | inactive | inactive | inactive | inactive |  |  |  | 
COC(=O)N[C@@H](c1ccc(Br)cc1)C(C(=O)OC)C(=O)OC | inactive | inactive | inactive | inactive | inactive |  |  |  | 
COC1=C[C@H](C(=O)NCc2ccccc2)[C@@]2(C)Cc3ccccc3[C@@H]2CC1=O | inactive | inactive | inactive | inactive | inactive |  |  |  | 
C=CCN=C1N[C@@H](c2ccccc2)[C@H](C(=O)OC)[C@@H](C)N1CC | inactive | inactive | inactive | inactive | inactive |  |  |  | 
CC(C)=CCn1cnc2c1C(NOCc1ccccc1)=NCN2 | inactive | inactive | inactive | inactive | inactive |  |  |  | 
CCCCCCCc1cc2ccccc2c(=O)o1 | inactive | inactive | inactive | inactive | inactive |  |  |  | 
COC(=O)c1nnc(C(=O)NCc2ccccc2)c2[nH]c3ccccc3c12 | inactive | inactive | inactive | inactive | inactive |  |  |  | 
COc1ccc2c(c1)[C@@]1(OCCC=C[C@@H]1C)C(=O)N2CC1CC1 | inactive | inactive | inactive | inactive | inactive |  |  |  | 
C=CCN1c2ccccc2[C@]23CCC(=O)N(CC(=O)OC)C2=NC(C(=O)OC)=C(C(=O)OC)[C@H]13 | inactive | inactive | inactive | inactive | inactive |  |  |  | 
COc1ccc([C@]23Cc4ccccc4[C@H](O2)C2=C(O3)C(=O)c3ccccc3C2=O)cc1 | 1.69 µM (active) | 1.69 µM (active) | 1.51 µM (active) | inactive | inactive |  |  |  | 
COc1ccc2c(c1)CO[C@H]([C@H](O)CBr)[C@H]2C=Cc1ccccc1 | inactive | inactive | inactive | inactive | inactive |  |  |  | 
COc1ccc(COC(=O)NN=C2C[C@@H](O)[C@@H](O)[C@@H]3[C@H]4C(=O)N([C@@H](C)c5ccccc5)C(=O)[C@@H]4CC[C@H]23)cc1 | inactive | inactive | inactive | inactive | inactive |  |  |  | 
CCOC(=O)CN1C(=O)[C@@]2(C[C@@H](C)C[C@@H](C)O2)c2ccccc21 | inactive | inactive | inactive | inactive | inactive |  |  |  | 
C#CCN1C(=O)CC[C@@]23C1=NC(C(=O)OC)=C(C(=O)OC)[C@@H]2N(C)c1ccccc13 | inactive | inactive | inactive | inactive | inactive |  |  |  | 
Cc1ccccc1Nc1oc(-c2ccccc2)nc1CCc1ccccc1 | inactive and 1.51 µM (active) | inactive and 1.69 µM (active) | inactive and 1.69 µM (active) | inactive and 1.51 µM (active) | inactive |  |  |  | 
CCO[C@@H]1C[C@@]1(C=C[C@@H](C)[C@H](OC)c1ccccc1Br)C(=O)OC | inactive | inactive | inactive | inactive | inactive |  |  |  | 
C[C@@H](ON=C1[C@H]2CCn3c(=O)n(-c4ccccc4)c(=O)n3[C@@H]2[C@H](O)[C@@H]2O[C@H]12)c1cn([C@H](CO)Cc2ccccc2)nn1 | inactive | inactive | inactive | inactive | inactive |  |  |  | 
COc1cc2c(c(OC)c1OC)CC(C)=C(C)CC2NC(=O)C(F)(F)F (stereo not drawn) | inactive | inactive | inactive | inactive | inactive |  |  |  | 
C=CC[C@@H]1C=C[C@@H](ON=C2[C@H]3CCn4c(=O)n(-c5ccccc5)c(=O)n4[C@@H]3[C@H](O)[C@@H]3O[C@H]23)[C@@H](CO)O1 | inactive | inactive | inactive | inactive | inactive |  |  |  | 
CC(C)Nc1oc(-c2ccccc2)nc1-c1ccc(C(F)(F)F)cc1 | inactive | inactive | inactive | inactive | inactive |  |  |  | 
CC=COC(=O)N[C@@H](c1ccccc1)[C@]1(C(=O)OCC)CCCC1=O | inactive | inactive | inactive | inactive | inactive |  |  |  | 
C=CCN=C1NC(c2cccc(F)c2)C(C(=O)OC)=C(C)N1Cc1ccccc1 (stereo not drawn) | inactive | inactive | inactive | inactive | inactive |  |  |  | 
CCCCc1nc2c(c3c1C[C@H](C)OC3)CN(S(=O)(=O)c1ccc(NC(C)=O)cc1)CC2 | inactive | inactive | inactive | inactive | inactive |  |  |  | 

Compound | Potency [1] | Potency [2] | Potency [3] | Potency [4] | Potency [5] | activity change, negative = inhibition [6] | activity change, positive = activation [7] | Potency [8] | Potency [9]
CCOC(=O)CN1C(=O)NC(CCc2ccccc2)C(C(=O)OC)=C1C (stereo not drawn) | inactive | inactive | inactive | inactive | inactive |  |  |  | 
Cc1cc2c(c(=O)n1Cc1ccccc1)[C@H]1O[C@](CCCCN3C(=O)c4ccccc4C3=O)(Cc3ccccc31)O2 | 1.9 µM (active) | 1.69 µM (active) | 1.69 µM (active) | 1.35 µM (active) | inactive |  |  |  | 
CC1(OC(=O)CCc2ccccc2)C(=O)C=C2C=C(c3ccc(C#N)cc3)N(C(CO)CO)C=C2C1=O (stereo not drawn) | inactive | inactive | inactive | inactive | inactive |  |  |  | 
COC(=O)C1=C(C)N(CC#C[Si](C)(C)C)C(=O)N(C(C)=O)C1c1ccccc1 (stereo not drawn) | inactive | inactive | inactive | inactive | inactive |  |  |  | 
COC(=O)N[C@H](c1ccccc1)C(C(=O)OC)C(=O)OC | 1.51 µM (active) | 1.9 µM (active) | 1.9 µM (active) | inactive | inactive |  |  |  | 
C[C@@H]1CC[C@H]2C(=O)N(Cc3ccccc3)C[C@@H](O)CN2[C@@H]1c1cccc(Br)c1 | inactive | inactive | inactive | inactive | inactive |  |  |  | 
CCN1C(=NCc2cccc(Cl)c2)N[C@@H](CCc2ccccc2)[C@H](C(=O)OC)[C@H]1C | inactive | inactive | inactive | inactive | inactive |  |  |  | 
CCCCC1=CC2=C(c3ccco3)C(=O)C(C)(OC(=O)c3ccc(OC)cc3)C(=O)C2=CN1C(CO)CO (stereo not drawn) | inactive | inactive | inactive | inactive | inactive |  |  |  | 
CC(C)=CCN1C(=O)[C@]2(O[C@H](C)CC3=CCCC32)c2c(Br)cccc21 (stereo partly drawn) | inactive | inactive | inactive | inactive | inactive |  |  |  | 
CC(C)(C)Nc1oc(-c2ccccc2)nc1-c1ccccc1 | inactive | inactive | inactive | inactive | inactive |  |  |  | 
COc1ccc(C(=O)CC(=O)c2c(O)cc(OC)cc2OC)cc1 | inactive | inactive | inactive | inactive | inactive | -6.49% [at 11.4 µM] (inactive) | -41.2% [at 11.4 µM] (inactive) | 1.26 µM (active) | 398 nM (active)
COc1ccc(O[C@H]2C=C[C@@H](c3ccccc3)O[C@H]2CON=C2c3cc(OC)ccc3O[C@H](c3cccc(OC)c3)[C@H]2O)cc1 | inactive | 1.69 µM (active) |  | inactive | inactive |  |  |  | 
CC1(OC(=O)C2CCCC2)C(=O)C=C2C=C(c3ccsc3)N(C3CCCCC3)C=C2C1=O (stereo not drawn) | inactive | inactive |  | inactive | inactive |  |  |  | 
COc1ccc(NC2=CC(c3ccccc3)N(c3ccc(OC)cc3)C2=O)cc1 (stereo not drawn) | inactive | inactive | inactive | inactive | inactive |  |  |  | 
COC1=C[C@H](C(=O)N[C@H]2CCCC[C@H]2NC(C)=O)[C@H](C)[C@@H](c2ccccc2)CC1=O | inactive | inactive |  | inactive | inactive |  |  |  | 
COC1=CC2C(=O)C(C1=O)[C@H](c1ccccc1)[C@H]2C (stereo partly drawn) | inactive | inactive |  | inactive | inactive |  |  |  | 
CC(C)(C)OC(=O)N1CCC[C@@H]1C(O)(c1ccccc1)c1ccccc1 | inactive | inactive |  | inactive | inactive |  |  |  | 
COc1cc2c(cc1OC)[C@@H]1O[C@](c3ccsc3)(C2)Oc2cc(-c3ccccc3)oc(=O)c21 | inactive | 1.9 µM (active) and inactive |  | inactive | inactive |  |  |  | 
C=C(C)C(=O)C=Cc1ccc(Br)cc1 | inactive | inactive |  | inactive | inactive |  |  |  | 
COC(=O)c1cc(C(=O)OC)n2c(C)cc3ccccc3c12 | inactive | inactive |  | inactive | inactive |  |  |  | 
COC(=O)c1ccc(CN2C(=O)[C@]3(OCCC=C[C@@H]3C)c3ccccc32)cc1 | inactive | inactive | inactive | inactive | inactive |  |  |  | 
C=CCN1C(=O)[C@]2(OCCC=C[C@H]2C)c2c(Br)cccc21 | inactive | inactive | inactive | inactive | inactive |  |  |  | 
COc1ccc(COC(=O)NN=C2C[C@@H](O)[C@@H](O)[C@@H]3[C@H]4C(=O)N(C[C@@H]5CCCO5)C(=O)[C@@H]4CC[C@@H]23)cc1 | inactive | inactive |  | inactive | inactive |  |  |  | 
C=CCNC(=O)N1CCc2nc(-c3ccc(OC)cc3C)c3c(c2C1)CO[C@@H](c1ccccc1)C3 | inactive | 1.51 µM (active) |  | inactive | inactive |  |  |  | 
COc1ccc(O[C@H]2C=C[C@@H](c3ccccc3)O[C@H]2COC(=O)CCC(C)=NO[C@@H]2O[C@H](COC(C)=O)[C@@H](OC(C)=O)[C@H](OC(C)=O)[C@@H]2OC(C)=O)cc1 | inactive | inactive |  | inactive | inactive |  |  |  | 
